Each sequence was assayed against SMYD3 (assay: pooled miR-30 sensor sort-seq; sequence = guide strand). Conditions: shRNA.
Further: reference of the scale not given here.

Sequence	sensor-assay potency score (higher = more potent)
TTTTCTGACACTTAGCACTACA	-0.327
TAGAATCAAATCTTCAATCAGG	-0.0994
TTCTTCTAAAAGTAGAATCAAA	-1.27
TTTACCTACACAAACACGGAAC	-0.662
TTTGTTAATATTTGACTCCAGA	-0.278
TAATATTTGACTCCAGATCATA	-1.27
TAGCATATCAGCATCCTTGTCC	0.139
TTTTTCTGACACTTAGCACTAC	-0.019
TTGAACTTCCTTCCATACTTGC	-0.357
TTGAACACAATCGAACAGTTGG	0.615
TAGCACTACAGTATTTGGCGAC	0.0593

These sequences were tested against SNAP23 in the same assay as above. Conditions: shRNA.

Sequence	sensor-assay potency score (higher = more potent)
TTAGTTATGCTATTACATGGGC	-0.215
TATAACTGCAACTTAAATCAAA	-0.858
TTTTACTGAGGTAACAACCTCT	0.719
TAATGTATCCACCACTGGCTGC	-0.654
TTGGTGTCAGCCTTGTCTGTGA	0.24
TTAGATACTACATTGCAAGGTG	0.78
TAATCTGGTGAGCTCTCTGTTG	-0.844
TTGTTCCTTTTGTTCATCCAGC	-0.861
TTCTTTGTTCTATTACATGGGC	-0.51
TTGGTTGCTGAAGCTGACCATT	-0.861
TTGAGTCAGGTTCTCTTCCATT	-1.05
TTATTTGTGGATTTTGAGCATC	-0.871

Each sequence was assayed against SNAPC2 in the same assay as above. Conditions: shRNA.

Sequence	sensor-assay potency score (higher = more potent)
TCAGGGGACAGATCCCAGCTGC	-0.373
TATCTTCTCAGCCAGATCCGTC	-0.959
AAGTGACATGAGCAGGTCGAGG	-1.64
TGTAGATCTTCTCAAAGTCCAC	-0.752
AAGTACTTGTAGATCTTCTCAA	0.257
TTATCTTCTCAGCCAGATCCGT	-0.528
TAGATCTTCTCAAAGTCCACAG	-0.173
AGTACTTGTAGATCTTCTCAAA	-1.85
TTCAGTGGAGGGACCAGCCGAC	-0.383
TCAGCTGCTGAGAGCTCGGGGC	-1.02
TTCTCAGCCAGATCCGTCCAGA	-0.94
TTTCAGTTCGCTGTGCTCGGCC	-0.483

What follows are sequences tested against SNCG in the same assay as above. Conditions: shRNA.

Sequence	sensor-assay potency score (higher = more potent)
TGCTTGGTCTTTTCCACCGCAC	-1.01
TTGGATGCCACACCCTCCTGTT	-1.09
TTGGTCTTCTCGGCCACTGAGG	-1.32
CTGTACAACATTCTCCTTGGTC	-1.03
TCTCTTTGGATGCCACACCCTC	-1.21
